In PubChem BioAssay (NCI):
This is part of a sample that, as a whole, favours compounds with a hit. Of some 79,000 tested, about 15% had one in any assay. Rule as the data show it: active = growth inhibition above about 70%; inactive = the rest.

Experiments:
[1] = NCI Yeast Anticancer Drug Screen. Data for the rad50 strain (AID 155);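 also: 0% = growth of vehicle-only cultures of the same strain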; conditions: S. cerevisiae rad50 strain growth inhibition, active compounds read high; at 50.0 µM unless noted
In short: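 Readout: growth inhibition relative to vehicle-treated cultures. Compound exposure was carried out in a genetically defined yeast strain deficient in DNA damage repair.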

[2] = NCI Yeast Anticancer Drug Screen. Data for the mec2-1 strain (AID 157); conditions: S. cerevisiae mec2-1 strain, active compounds read high; at 50.0 µM unless noted
In short: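 Using mec2-1 yeast: add compound, measure growth, express inhibition versus vehicle-treated cultures.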

[3] = NCI Yeast Anticancer Drug Screen. Data for the sgs1 mgt1 strain (AID 161);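 also: 0% = growth of cultures given vehicle only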; conditions: S. cerevisiae sgs1 mgt1 strain, active compounds read high; at 50.0 µM unless noted
In short: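 Growth of a repair-deficient yeast mutant was monitored after compound treatment and expressed as inhibition relative to vehicle-treated cultures.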

[4] = NCI Yeast Anticancer Drug Screen. Data for the cln2 rad14 strain (AID 165);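 also: 0% = growth equal to vehicle treated cultures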; conditions: S. cerevisiae cln2 rad14 strain, active compounds read high; at 50.0 µM unless noted
In short: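 Yeast strain cln2 rad14, bearing defects in cell cycle control and DNA repair, serves as the test system; values reflect growth inhibition compared with vehicle.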

[5] = NCI Yeast Anticancer Drug Screen. Data for the bub3 strain (AID 167); conditions: S. cerevisiae bub3 mutant strain, active compounds read high; at 50.0 µM unless noted
In short: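 Readout: yeast growth inhibition, expressed relative to vehicle-only wells. The test organism is a mutant strain from a panel with lesions in DNA repair or checkpoint genes.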

[6] = NCI Yeast Anticancer Drug Screen. Data for the mlh1 rad18 strain (AID 175); conditions: S. cerevisiae mlh1 rad18 strain growth inhibition, active compounds read high; at 50.0 µM unless noted
In short: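 Steps: expose repair-defective yeast to compound; measure growth; express inhibition against vehicle-treated controls.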

Measured: growth inhibition

CC(C)(O)C(O)c1ccccc1 (stereo not given)
inactive: [1] 10.9% | [2] 7% | [3] 9.1% | [4] 2.3% | [5] 1% | [6] 1.35%

CCCCCN=C(N)C(N)=NCCCCC
inactive: [1] 47.8% | [2] 8% | [3] 24.7% | [4] -31.1% | [5] 5.5% | [6] 24.9%

COC(=O)C(C(=O)C(=O)Nc1ccccc1OC)c1csc(-n2nc(-c3ccccc3)cc2-c2ccccc2)n1 (stereo not given)
inactive: [1] 0.65% | [2] -7.85% | [3] -11.2% | [4] 21.4% | [5] 52.1% | [6] 4.95%

O=C1NCC1c1ccccc1 (stereo not given)
inactive: [1] -12% | [2] -4.85% | [3] -8.65% | [4] 5.35% | [5] 19.1% | [6] 3.45%

N#CC1(c2ccccc2)CCC1
inactive: [1] 4.85% | [2] -24.9% | [3] 7.5% | [4] 16.6% | [5] 6.4% | [6] 5.1%
